Experiment [1] addresses Estrogen receptor beta (Homo sapiens) (UniProt Q92731). Briefly: qHTS assay to identify small molecule agonists of the estrogen receptor beta (ER-beta) signaling pathway (AID 1259377; active = well fitted activation curve with a large enough effect in the signal ratio in the repeat runs, not every such curve was filed as active; the % refers to the signal ratio). The method, boiled down:
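HEK293T ER-beta-UAS-bla; 2% charcoal-stripped FBS; cells pre-incubated 6 hr, compound 16 hr, 37C/5% CO2; LiveBLAzer B/G FRET substrate 2 h RT; fluorescence intensity read.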
For orientation: In qHTS, concentration-response curves come from the screen itself.

The target is the same in experiment [2]. Kind of experiment: qHTS assay to identify small molecule antagonists of the estrogen receptor beta (ER-beta) signaling pathway (AID 1259378; active = well fitted inhibition curve with a large enough effect in the signal ratio in the repeat runs, not every such curve was filed as active; the % refers to the signal ratio). In outline:
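Antagonist mode: compounds added to beta-lactamase reporter HEK293T ER-beta-UAS cells stimulated with E2 (1nM final), 16 hr at 37C. LiveBLAzer B/G FRET substrate, 2 hours room temperature, fluorescence read-out.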

Experiment [3] in a line: qHTS assay to identify small molecule agonists of the androgen receptor (AR) signaling pathway in the presence of an antagonist - cell viability counter screen (AID 1259379). Also: nearly all actives have a fitted effect of over 25% in size. Also: potency is read from the fitted curve at half-maximal effect. In outline: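 MDA-kb2 human breast carcinoma cells (stable MMTV-luciferase, AR/GR responsive) were seeded 3,000 cells/well, pre-incubated 5 hr at 37C without CO2, then given 3.0uM nilutamide and compounds at 15 concentrations for 16 hr. Viability was read by CellTiter-Fluor fluorescence.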

Experiment [4] is described as follows: qHTS assay to identify small molecule agonists of the estrogen receptor beta (ER-beta) signaling pathway - cell viability counter screen (AID 1259380). Also: nearly all actives have a fitted effect of over 30% in size. The method, boiled down: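 ER-beta-UAS-bla HEK293T cells in medium with 2% charcoal-stripped FBS were preincubated 6 hr at 37C, dosed with compound in DMSO for 16 hr, then after the bla read, CellTiter-Glo was added for 30 min at room temperature; luminescence recorded.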

Experiment [5] in a line: qHTS assay to identify small molecule antagonists of the estrogen receptor beta (ER-beta) signaling pathway - cell viability counter screen (AID 1259382).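 Also: HEK293T cells carrying ER-beta-UAS-bla reporter stimulated with estradiol; series mostly up to about 92 µM; nearly all actives have a fitted effect of over 55% in size.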 The method, boiled down:
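ER-beta-UAS-bla HEK293T cells (2,000/well, 2% charcoal-stripped FBS) were pre-incubated 6 hr at 37C, then given compound plus 1nM final 17-beta-estradiol for 16 hr. Viability was read in the same wells by CellTiter-Glo luminescence after 30 min at room temperature.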

Experiment [6] addresses Estrogen receptor (Homo sapiens) (UniProt P03372). Kind of experiment: qHTS assay to identify small molecule agonists of the estrogen receptor alpha (ER-alpha) signaling pathway in the presence of an antagonist (AID 1259383; calls by dose curve; also: top concentration of the series differs between compounds; nearly all actives have a fitted effect of over 15% in size). In outline: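 VM7Luc4E2 cells (endogenous full-length ER-alpha, 4×ERE-luciferase) were precultured 5 days in phenol red-free medium with 10% charcoal-stripped FBS, given 10.0nM ICI-182,780 (final), then treated with compounds at 15 concentrations for 22hr at 37C; luminescence read with ONE-Glo.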

Experiment [7] is described as follows: qHTS assay to identify small molecule agonists or antagonists of the thyroid stimulating hormone receptor (TSHR) signaling pathway - wild type cell line counter screen (AID 1259384; calls by dose curve). In outline: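 Counter screen in untransfected Hek293: compounds (15-point titration, triplicate) plus phosphodiesterase inhibitor Ro20-1724 added after 18 h plating; 30 min RT. Intracellular cAMP via competitive d2/cryptate immunoassay, 1 h incubation.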

Experiment [8] deals with Thyrotropin receptor (Homo sapiens) (UniProt P16473). Briefly: qHTS assay to identify small molecule antagonists of the thyroid stimulating hormone receptor (TSHR) signaling pathway (AID 1259385; calls by dose curve; also: nearly all actives have a fitted effect of over 20% in size). In outline:
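Antagonist mode: compound-treated TSHR-expressing HEK293 cells were stimulated with 1.5 ng/mL TSH (final) in presence of Ro20-1724 for 30 min at RT. HTRF cAMP detection after 1 h; each compound tested at 15 concentrations, triplicate.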

Experiment [9] in a line: qHTS assay to identify small molecule agonists of the estrogen receptor alpha (ER-alpha) signaling pathway in the presence of an antagonist - cell viability counter screen (AID 1259386).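 Also: cells exposed to compounds for 22 h at 37 °C before the viability read; nearly all actives have a fitted effect of over 30% in size.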 Also: potency is read from the fitted curve at half-maximal effect. The method, boiled down: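 VM7Luc4E2 cells (endogenous full-length ER-alpha, 4×ERE-luciferase) were held 5 days in phenol red-free medium with 10% charcoal-stripped FBS, plated, then given 10.0nM ICI-182,780 and compounds at 15 concentrations for 22hr at 37C; viability read by CellTiter-Fluor fluorescence.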

Experiment [10] deals with Progesterone receptor (Homo sapiens) (UniProt P06401). Kind of experiment: qHTS assay to identify small molecule agonists of the progesterone receptor (PR) signaling pathway (AID 1346784; calls by dose curve; also: nearly all actives have a fitted effect of over 30% in size). In outline: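 Beta-lactamase reporter read-out: after 16 hr compound treatment at 37C and a further 2 hr at room temperature with LiveBLAzer B/G FRET substrate, fluorescence was measured in PR-UAS-bla HEK 293T cells grown in 2% charcoal-stripped serum.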
Progesterone receptor (Homo sapiens), sequence (P06401 whole entry, looked up): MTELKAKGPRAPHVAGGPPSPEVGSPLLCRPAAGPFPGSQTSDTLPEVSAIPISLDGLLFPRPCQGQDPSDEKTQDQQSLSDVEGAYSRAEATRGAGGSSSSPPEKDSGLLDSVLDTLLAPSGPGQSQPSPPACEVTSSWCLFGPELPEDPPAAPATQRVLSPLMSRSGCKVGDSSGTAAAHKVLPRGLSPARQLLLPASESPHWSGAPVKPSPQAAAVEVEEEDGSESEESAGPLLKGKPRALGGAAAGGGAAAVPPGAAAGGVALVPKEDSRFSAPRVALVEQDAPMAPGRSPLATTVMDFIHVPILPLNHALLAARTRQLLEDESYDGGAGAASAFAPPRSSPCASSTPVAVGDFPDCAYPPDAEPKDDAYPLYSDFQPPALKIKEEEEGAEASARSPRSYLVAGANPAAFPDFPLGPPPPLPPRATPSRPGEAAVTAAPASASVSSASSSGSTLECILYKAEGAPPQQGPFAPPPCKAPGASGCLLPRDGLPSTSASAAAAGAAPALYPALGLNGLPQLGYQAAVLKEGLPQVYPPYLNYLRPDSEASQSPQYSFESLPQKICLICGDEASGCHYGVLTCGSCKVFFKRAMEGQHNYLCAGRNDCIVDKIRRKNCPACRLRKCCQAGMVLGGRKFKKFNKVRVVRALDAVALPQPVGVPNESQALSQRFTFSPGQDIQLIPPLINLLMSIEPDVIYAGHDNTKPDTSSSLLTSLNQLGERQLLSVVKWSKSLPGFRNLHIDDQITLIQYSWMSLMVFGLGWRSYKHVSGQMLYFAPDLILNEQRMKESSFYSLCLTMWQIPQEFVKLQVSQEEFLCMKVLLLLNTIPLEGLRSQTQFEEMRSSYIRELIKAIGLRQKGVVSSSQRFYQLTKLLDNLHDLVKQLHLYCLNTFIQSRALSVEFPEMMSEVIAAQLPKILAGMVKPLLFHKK

Experiment [11] has the same target. Kind of experiment: qHTS assay to identify small molecule antagonists of the progesterone receptor (PR) signaling pathway (AID 1346795; active = well fitted inhibition curve with a large enough effect in the signal ratio in the repeat runs, not every such curve was filed as active; the % refers to the signal ratio). The method, boiled down:
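Read-out is fluorescence from the LiveBLAzer B/G FRET substrate, cleaved by a UAS-controlled beta-lactamase in PR-UAS-bla HEK293T cells after 16 hr exposure to compound plus 1 nM promegestone (final), followed by 2 hr at room temperature.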

Experiment [12] is described as follows: qHTS assay to identify small molecule antagonists of the progesterone receptor (PR) signaling pathway - cell viability counter screen (AID 1346798). Also: series mostly up to about 92 µM; nearly all actives have a fitted effect of over 50% in size. The method, boiled down: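 HEK293T PR-UAS-bla, 2% charcoal-stripped FBS; 4 hr pre-plate; cpd + R5020, 16 h 37C; LiveBLAzer read first; then CellTiter-Glo 30 min RT, luminescence.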
The nature of experiment [13]: qHTS assay to identify small molecule antagonists of the TGF-beta/Smad signaling pathway - cell viability counter screen (AID 1346824). Also: nearly all actives have a fitted effect of over 50% in size. In outline: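 Cytotoxicity counter-screen run in the same wells as the beta-lactamase Smad reporter read: CellTiter-Glo luminescence after 30 min at room temperature. HEK 293T SBE-bla cells had 5 hr compound exposure at 37 C with TGF-beta1 (0.25 ng/mL stock).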

Experiment [14] can be described thus: qHTS assay to identify small molecule agonists of the TGF-beta/Smad signaling pathway - cell viability counter screen (AID 1346829). Also: top concentration of the series differs between compounds; nearly all actives have a fitted effect of over 45% in size. The method, boiled down:
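Luminescence from CellTiter-Glo, read after a 30 min room-temperature incubation, gives cell viability of SBE-bla HEK 293T cells treated 5 hr with compounds at 37 C.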

A short description of experiment [15]: qHTS assay to identify small molecule agonists of the TGF-beta/Smad signaling pathway (AID 1346859; active = well fitted activation curve with a large enough effect in the signal ratio in the repeat runs, not every such curve was filed as active; the % refers to the signal ratio; also: series mostly up to about 77 µM). In outline: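 SBE-bla HEK 293T, 4,000 cells/well, plated o/n; cpd in DMSO, 5 hr, 37 C/5% CO2; B/G FRET substrate 2 hr RT; ex 405, em 460/530 nm.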
Experiment [16] in a line: Human pregnane X receptor (PXR) small molecule agonists, qHTS cell viability counter screen (AID 1346977). Also: nearly all actives have a fitted effect of over 50% in size. In outline: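 PXR-Luc HepG2, 2,000 cells/well, 5% charcoal-stripped FBS; 5hr settle; cpd 24hr, 37C/5% CO2; CellTiter-Fluor at 23hr, read 1hr later (fluorescence).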
Experiment [17] in a line: qHTS assay to identify small molecule agonists of the progesterone receptor (PR) signaling pathway - cell viability counter screen (AID 1346799; calls by dose curve; also: nearly all actives have a fitted effect of over 45% in size). The method, boiled down: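 Luminescence from CellTiter-Glo, added after the beta-lactamase FRET read in the same wells, gave cytotoxicity in PR-UAS-bla HEK293T cells treated with compounds for 16 hr at 37C.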
In experiment [18] the target is Thyrotropin-releasing hormone receptor (Homo sapiens) (UniProt P34981). Kind of experiment: qHTS assay to identify small molecule antagonists of the thyrotropin-releasing hormone receptor (TRHR) signaling pathway (AID 1346877; active = well fitted inhibition curve with a large enough effect in the repeat runs, not every such curve was filed as active; also: series mostly up to about 51 µM). The method, boiled down:
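TRHR-expressing HEK293 cells were seeded, cultured 18 h at 37 °C, then loaded with calcium dye for 2 h. Compounds were pre-incubated 5 min at room temperature before 1 nM TRH (final) was added, and kinetic fluorescence was recorded for 3 min.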

Experiment [19] shares this target. Kind of experiment: qHTS assay to identify small molecule agonists of the thyrotropin-releasing hormone receptor (TRHR) signaling pathway (AID 1346891; calls by dose curve; also: series mostly up to about 58 µM). In outline: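 Intracellular calcium rise, read as fluorescence every second for 3 min, served as the agonist signal in dye-loaded HEK293 cells expressing TRHR; each compound ran at 15 concentrations in triplicate.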

In experiment [20] the target is Androgen receptor (Homo sapiens) (UniProt P10275). Kind of experiment: qHTS assay to identify small molecule agonists of the androgen receptor (AR) signaling pathway in the presence of an antagonist (AID 1259381; calls by dose curve; also: nearly all actives have a fitted effect of over 15% in size). The method, boiled down: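 MDA-kb2 human breast carcinoma cells carrying an MMTV-luciferase reporter (AR- and GR-responsive) were treated with compounds at 15 concentrations plus 3.0uM final nilutamide for 16hr at 37C without CO2; luminescence was read after ONE-Glo addition.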
Androgen receptor (Homo sapiens), sequence (P10275 whole entry, looked up): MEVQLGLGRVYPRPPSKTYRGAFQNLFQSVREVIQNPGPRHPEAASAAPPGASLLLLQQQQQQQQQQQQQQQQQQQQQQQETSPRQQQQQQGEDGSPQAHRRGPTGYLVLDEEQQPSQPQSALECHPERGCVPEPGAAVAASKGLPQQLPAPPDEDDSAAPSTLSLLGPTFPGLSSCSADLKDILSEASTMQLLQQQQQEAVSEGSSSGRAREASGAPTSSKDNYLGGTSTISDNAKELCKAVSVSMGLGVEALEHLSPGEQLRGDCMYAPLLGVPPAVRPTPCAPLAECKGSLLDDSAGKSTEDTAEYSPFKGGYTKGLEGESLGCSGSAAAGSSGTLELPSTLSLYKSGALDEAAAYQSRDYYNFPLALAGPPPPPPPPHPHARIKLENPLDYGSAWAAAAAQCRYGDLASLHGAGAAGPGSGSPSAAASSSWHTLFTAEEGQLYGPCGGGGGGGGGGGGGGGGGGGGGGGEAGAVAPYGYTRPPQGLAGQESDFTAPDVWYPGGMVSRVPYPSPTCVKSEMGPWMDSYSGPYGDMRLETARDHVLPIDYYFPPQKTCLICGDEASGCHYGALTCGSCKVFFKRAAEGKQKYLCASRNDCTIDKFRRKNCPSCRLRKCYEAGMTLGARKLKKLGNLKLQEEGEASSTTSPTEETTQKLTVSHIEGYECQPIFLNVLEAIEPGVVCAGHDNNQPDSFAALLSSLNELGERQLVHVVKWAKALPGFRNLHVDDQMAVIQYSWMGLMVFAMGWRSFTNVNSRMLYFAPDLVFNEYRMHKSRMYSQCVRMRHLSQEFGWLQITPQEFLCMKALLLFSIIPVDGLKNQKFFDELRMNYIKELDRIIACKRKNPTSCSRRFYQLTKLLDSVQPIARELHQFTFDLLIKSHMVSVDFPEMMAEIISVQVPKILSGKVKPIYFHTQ

The results in this text go back to PubChem BioAssay (Tox21).

Values without a mark were called inactive. Records with an inconclusive call do not appear. Activity calls are given as the source filed them. Unless noted, calls follow the shape of the dose curve; as a rule, active = well fitted curve in the direction sought with a large enough effect in the repeat runs; inconclusive = weak or mixed curves; inactive = no such curve, though single readings can be large; an effect the other way counts as inactive or inconclusive.

Thyrotropin-releasing hormone receptor (Homo sapiens), sequence (P34981 whole entry, looked up): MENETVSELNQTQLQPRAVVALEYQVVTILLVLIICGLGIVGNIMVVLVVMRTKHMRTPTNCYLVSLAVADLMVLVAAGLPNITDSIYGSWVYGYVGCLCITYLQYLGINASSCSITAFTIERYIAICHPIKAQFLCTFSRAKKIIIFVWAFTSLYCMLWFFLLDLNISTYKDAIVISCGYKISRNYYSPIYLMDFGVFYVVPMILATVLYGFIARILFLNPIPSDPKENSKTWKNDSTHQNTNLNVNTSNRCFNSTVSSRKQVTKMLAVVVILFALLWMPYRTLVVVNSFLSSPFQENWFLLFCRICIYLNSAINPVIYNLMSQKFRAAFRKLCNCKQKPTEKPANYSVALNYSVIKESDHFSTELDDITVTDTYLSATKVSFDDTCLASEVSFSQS
Thyrotropin receptor (Homo sapiens), sequence (P16473 whole entry, looked up): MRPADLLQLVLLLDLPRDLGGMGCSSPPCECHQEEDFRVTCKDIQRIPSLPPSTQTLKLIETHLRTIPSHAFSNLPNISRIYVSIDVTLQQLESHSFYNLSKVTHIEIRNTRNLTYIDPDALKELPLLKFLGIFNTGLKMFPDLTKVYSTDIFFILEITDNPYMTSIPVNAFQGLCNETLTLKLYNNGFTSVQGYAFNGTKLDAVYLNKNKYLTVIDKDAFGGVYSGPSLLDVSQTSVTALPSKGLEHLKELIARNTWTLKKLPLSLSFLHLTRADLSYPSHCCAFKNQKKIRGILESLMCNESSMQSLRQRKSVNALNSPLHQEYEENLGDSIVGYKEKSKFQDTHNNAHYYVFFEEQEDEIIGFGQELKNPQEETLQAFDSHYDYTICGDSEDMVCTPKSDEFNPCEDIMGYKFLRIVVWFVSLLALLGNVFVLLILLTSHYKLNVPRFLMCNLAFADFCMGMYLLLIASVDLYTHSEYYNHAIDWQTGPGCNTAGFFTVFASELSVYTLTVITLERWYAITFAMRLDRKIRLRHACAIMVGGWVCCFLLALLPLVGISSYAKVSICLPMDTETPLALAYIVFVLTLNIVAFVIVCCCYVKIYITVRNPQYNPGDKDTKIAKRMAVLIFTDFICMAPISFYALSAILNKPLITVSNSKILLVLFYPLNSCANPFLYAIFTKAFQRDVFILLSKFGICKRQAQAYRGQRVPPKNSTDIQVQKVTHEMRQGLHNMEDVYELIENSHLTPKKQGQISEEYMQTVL
Estrogen receptor beta (Homo sapiens), sequence (Q92731 whole entry, looked up): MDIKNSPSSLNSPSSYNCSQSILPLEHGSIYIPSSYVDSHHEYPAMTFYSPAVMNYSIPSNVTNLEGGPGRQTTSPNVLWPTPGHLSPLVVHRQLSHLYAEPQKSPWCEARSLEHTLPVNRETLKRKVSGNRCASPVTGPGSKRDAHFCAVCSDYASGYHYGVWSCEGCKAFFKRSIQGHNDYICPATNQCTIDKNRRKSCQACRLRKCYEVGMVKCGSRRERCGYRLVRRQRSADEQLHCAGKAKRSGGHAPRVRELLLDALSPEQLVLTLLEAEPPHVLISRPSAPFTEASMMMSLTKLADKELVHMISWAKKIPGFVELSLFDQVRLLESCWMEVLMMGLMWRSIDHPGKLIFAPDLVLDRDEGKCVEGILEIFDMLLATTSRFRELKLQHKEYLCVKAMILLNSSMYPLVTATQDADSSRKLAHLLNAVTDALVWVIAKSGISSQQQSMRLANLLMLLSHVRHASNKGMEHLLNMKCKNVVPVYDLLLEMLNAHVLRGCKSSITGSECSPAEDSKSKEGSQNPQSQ
Estrogen receptor (Homo sapiens), sequence (P03372 whole entry, looked up): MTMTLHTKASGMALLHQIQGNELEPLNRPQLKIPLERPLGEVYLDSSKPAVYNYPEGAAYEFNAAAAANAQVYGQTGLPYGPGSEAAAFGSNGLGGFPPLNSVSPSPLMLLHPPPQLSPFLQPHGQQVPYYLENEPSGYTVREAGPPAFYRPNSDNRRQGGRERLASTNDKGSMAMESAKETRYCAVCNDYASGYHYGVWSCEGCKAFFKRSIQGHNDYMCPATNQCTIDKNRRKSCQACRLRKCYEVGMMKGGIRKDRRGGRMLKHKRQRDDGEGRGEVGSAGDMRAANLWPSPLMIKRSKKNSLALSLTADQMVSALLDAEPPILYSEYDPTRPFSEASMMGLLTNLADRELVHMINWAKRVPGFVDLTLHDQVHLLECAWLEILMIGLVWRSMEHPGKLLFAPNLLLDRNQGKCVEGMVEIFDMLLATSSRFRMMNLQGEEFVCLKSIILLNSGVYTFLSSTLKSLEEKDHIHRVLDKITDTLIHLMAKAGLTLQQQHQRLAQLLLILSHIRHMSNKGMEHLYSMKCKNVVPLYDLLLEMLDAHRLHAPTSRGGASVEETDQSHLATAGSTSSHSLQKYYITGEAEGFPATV

With `C1CCC(SSC2CCCCC2)CC1`, the Potency result in experiment [1], in experiment [2], in experiment [3], in [4], in [5] and in [6] was “inactive” in each case. Besides, the Potency result in experiment [8], in [9], in experiment [10], in [11], in experiment [12] and in experiment [13] was “inactive” each time. Also, the Potency result in experiment [14], in [15] and in experiment [16] was “inactive” throughout. The result in experiment [7] was inactive.
`O=C(O)Cc1ccc2c(c1)C(=O)c1ccccc1CO2`: the Potency entry in experiment [1], in [2], in experiment [3], in experiment [4], in experiment [5] and in experiment [6] was “inactive” in each case. In addition, the Potency result in [8], in experiment [9], in experiment [10], in experiment [11], in experiment [12] and in experiment [17] was “inactive” in each case. Moreover, the Potency entry in experiment [13], in [14] and in experiment [16] was “inactive” each time. Moreover, in experiment [7], the molecule was classed as inactive.
Consider `O=C(Nc1ccc2c(O)c(N=Nc3ccc(N=Nc4ccc(S(=O)(=O)O)cc4)cc3)c(S(=O)(=O)O)cc2c1)c1ccccc1`, for which the Potency result in [1], in experiment [2], in [4], in [6], in experiment [8] and in [10] was “inactive” each time. Moreover, the Potency result in experiment [11], in experiment [12], in experiment [17], in experiment [13], in experiment [14] and in experiment [15] was “inactive” each time. The Potency entry in experiment [18] is “inactive”. Also, the figures for the Potency in experiment [3] and in [9] were 21.7 µM (active) and 13.7 µM (active), respectively. The molecule was called inactive in experiment [7] and in experiment [19].
As for `C=CCCC(=O)/C=C/C1C(C)=CCCC1(C)C` (stereo not drawn), the Potency entry in experiment [1], in [2], in [3], in experiment [4], in experiment [5] and in [9] was “inactive” each time. Besides, the Potency result in experiment [10], in experiment [11], in experiment [12], in experiment [17], in experiment [13] and in [14] was “inactive” each time. Further, the Potency result in [15], in [18] and in experiment [16] was “inactive” throughout. In addition, in experiment [19], the molecule was called inactive.
As for `OC[C@@H](O)[C@@H](O)CO`, the Potency result in [1], in [2], in [3], in [4], in experiment [5] and in experiment [6] was “inactive” each time. The Potency result in experiment [8], in [9], in experiment [10], in [11], in experiment [12] and in [17] was “inactive” each time. Further, the Potency result in [13], in experiment [14], in experiment [15], in experiment [18] and in experiment [16] was “inactive” each time. The call in experiment [7] and in experiment [19] was inactive.
Take `CCCCCCCCCCOC(=O)c1ccccc1C(=O)OCCCCCCCC`: the Potency result in [1], in [2], in experiment [3], in experiment [4], in experiment [5] and in [6] was “inactive” throughout. In addition, the Potency entry in experiment [8], in experiment [9], in [10], in experiment [11], in [12] and in experiment [17] was “inactive” in each case. The Potency result in experiment [13], in [14], in [15], in experiment [18] and in experiment [16] was “inactive” each time. For the same molecule, the result in experiment [20], in experiment [7] and in experiment [19] was inactive.
`CC/C=C\CCCCCO`: the Potency entry in [1], in [2], in [3], in experiment [4], in experiment [8] and in [9] was “inactive” throughout. Also, the Potency result in experiment [10], in experiment [11], in experiment [12], in [17], in [13] and in experiment [14] was “inactive” in each case. Besides, the Potency entry in experiment [16] is “inactive”. The outcome in experiment [7] was inactive.
